TDP1 inh: blocks human tyrosyl-DNA phosphodiesterase 1; Q9NUW8; recombinant TDP1, AlphaScreen DNA substrate cleavage; Potency, µM (titrated, usually from 130 µM), without a hit: at the highest dose activity change, negative = inhibition, hits mostly inhibitors; AID 485290; 0.28% of 350,000 active; further: potency means the concentration at half of the fitted maximal effect; on the % scale 0 is the no-effect control and ±100 the full control effect; nearly all actives have a fitted effect of over 40% in size
Target sequence (Q9NUW8 whole entry, looked up): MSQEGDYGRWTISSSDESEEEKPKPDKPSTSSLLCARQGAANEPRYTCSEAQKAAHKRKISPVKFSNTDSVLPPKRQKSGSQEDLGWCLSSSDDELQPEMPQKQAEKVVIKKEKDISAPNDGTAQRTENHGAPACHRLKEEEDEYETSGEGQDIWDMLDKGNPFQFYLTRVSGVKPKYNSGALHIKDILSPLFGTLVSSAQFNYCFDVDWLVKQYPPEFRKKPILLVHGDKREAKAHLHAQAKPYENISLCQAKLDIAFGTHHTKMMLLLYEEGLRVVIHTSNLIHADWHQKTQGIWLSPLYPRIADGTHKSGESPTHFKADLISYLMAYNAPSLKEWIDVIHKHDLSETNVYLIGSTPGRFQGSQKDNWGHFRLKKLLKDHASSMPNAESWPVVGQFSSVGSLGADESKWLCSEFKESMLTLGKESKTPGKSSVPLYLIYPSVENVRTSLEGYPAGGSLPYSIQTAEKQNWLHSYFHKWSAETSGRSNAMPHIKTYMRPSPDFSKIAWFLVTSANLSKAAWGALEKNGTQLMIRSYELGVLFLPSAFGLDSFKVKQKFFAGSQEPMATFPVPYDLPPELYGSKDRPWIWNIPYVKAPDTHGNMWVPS
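Recombinant human Tdp1 (E. coli-expressed, 1 nM final) preincubated with compounds 15 min at room temperature, then 5'-biotin/3'-phosphotyrosine-FITC DNA substrate (15 nM final) added for 5 min. AlphaScreen beads (10 ug/ml final) added 10 min; cleavage lowers signal.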
DT40 TDP1 CPT: DT40-hTDP1 cell growth loss with CPT; chicken DT40 Tdp1-/-;hTDP1 cells + 20 nM CPT, ATP luminescence, 48 h; Potency, µM (titrated, usually from 46.2 µM), for inactives: at the highest dose activity change, negative = growth inhibition, usual class: inhibitors; 12% of 420,000 active; AID 686979; further: potency means the concentration at half of the fitted maximal effect; on the % scale 0 is the no-effect control and ±100 the full control effect; nearly all actives have a fitted effect of over 55% in size
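Cell growth measured by CellTiter-Glo luminescence after a minimum 48 h, 37 C compound exposure with 20 nM CPT in Tdp1-knockout DT40 cells stably expressing hTDP1, seeded 400/well; qHTS titration format.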
IL-1B inflam inh: inhibitors of inflammasome signaling (IL-1 beta secretion); activity change, % at 57.5 µM; THP-1 LPS/ATP IL-1B secretion, AlphaLISA, 16 h; stronger effect = lower value; AID 743279; 4.7% of 360,000 active; in the data active means activity change below about -50%; inconclusive means mostly about -30% to -49%; further: on the % scale 0 is the no-effect control and ±100 the full control effect
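THP-1 cells pretreated 1 hr with compounds (up to 57.5 uM final), then stimulated with LPS (250 ng/mL final) plus ATP (1.25 mM final); secreted IL-1B measured by AlphaLISA after 16 hr, decreased signal indicating inhibition.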
HepG2 tox: HepG2 cytotoxicity, counter-screen for TGF-b inhibitors; HepG2 CAGA-GFP viability, ATP luminescence, 18 h; Potency, µM (series often up to 46.1 µM), for the others: at the top dose activity change, negative = cytotoxicity, usual class: cytotoxic; 0.76% of 410,000 active; AID 588856; further: potency means the concentration at half of the fitted maximal effect
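HepG2 CAGA-GFP cells (1000/well, DMEM with 1% FBS) received compound, then TGF-beta at 500 pg/mL final, and were incubated 18 hours at 37 degrees C. Viability was read by CellTiter-Glo luminescence. Media-only wells were set as complete cell-killing and DMSO as no toxicity.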
DT40 TDP1 no CPT: qHTS for Inhibitors of human tyrosyl-DNA phosphodiesterase 1 (TDP1): qHTS in cells in absence of CPT; DT40 Tdp1-/- hTDP1 cells, no CPT, ATP luminescence, 48 h; Potency, µM (doses to about 46.2 µM), inactives show at the top dose activity change, negative = growth inhibition, hits mostly inhibitors; 15% of 420,000 active; AID 686978, 2013; further: potency means the concentration at half of the fitted maximal effect; on the % scale 0 is the no-effect control and ±100 the full control effect; nearly all actives have a fitted effect of over 55% in size
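Chicken DT40 Tdp1-/- cells stably complemented with human TDP1 were seeded at 400 cells/well with DMSO in place of 20 nM camptothecin. After compound pinning, cells grew at least 48 hr at 37 °C; viability read by CellTiter-Glo luminescence.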
TGFb SMAD3 inh: TGF-b pathway inhibition | HepG2 CAGA-GFP TGF-b/SMAD3 reporter, GFP fluorescence, 18 h; TGF-beta stimulated, 500 pg/mL final | Potency, µM (titrated, usually from 46.1 µM), inactives show top-dose activity, negative = inhibition, usual class: inhibitors | 1.2% of 410,000 active | AID 588855; further: potency means the concentration at half of the fitted maximal effect; on the % scale 0 is the no-effect control and ±100 the full control effect; nearly all actives have a fitted effect of over 65% in size
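Inhibition was scored as loss of TGF-beta-induced (500 pg/mL final, 18 hours, 37 degrees C) GFP in HEPG2 cells carrying a CAGA-GFP reporter, in DMEM with 1% FBS. Well GFP was summed per cell; Activity was normalised to unstimulated and stimulated DMSO wells, then concentration-response fitting.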
Active calls of the source: *; [ ] = remark or other dose. In the library only some 19% were active in any assay of this set; here they are far more common. Unless noted, the call rests on the fitted dose curve; in most records, active means well fitted curve in the direction sought with a large enough effect; inconclusive means small, poorly fitted or top-dose-only effect, or another doubt; inactive means no such curve, though single readings can be large; an effect the other way counts as inactive or inconclusive.

Results for COc1ccc(C2=Nn3c(nnc3-c3ccccc3C(F)(F)F)SC2)cc1OC1CCOC1 (centres undefined) ?
TDP1 inh: 3.9%; HepG2 tox: 18.3%; TGFb SMAD3 inh: 11.8%

Results for c1ccc(-c2ccc(C3=Nn4c(nnc4-c4cc(-c5ccccc5)n[nH]4)SC3)cc2)cc1 ?
TDP1 inh: 7.6%; DT40 TDP1 CPT: inconclusive; IL-1B inflam inh: 61.7; HepG2 tox: -41.1%; DT40 TDP1 no CPT: inconclusive; TGFb SMAD3 inh: inconclusive

Results for CC(=O)NCCNc1ncncc1-c1ccccc1C(F)(F)F ?
TDP1 inh: 31.6µM*; DT40 TDP1 CPT: 9.2%; DT40 TDP1 no CPT: 22.2%

What do the screens show for `CCSc1nnc(COc2ccccc2)n1CC`?
DT40 TDP1 CPT: -0.4%; IL-1B inflam inh: inconclusive; HepG2 tox: 11.3%; DT40 TDP1 no CPT: -29.3%; TGFb SMAD3 inh: -3.9%

What do the screens show for `COC(=O)c1c(NC(=S)NN2CCOCC2)sc2c1CCCC2`?
DT40 TDP1 CPT: inconclusive; IL-1B inflam inh: -12.9; HepG2 tox: -19.3%; DT40 TDP1 no CPT: 14.6µM*; TGFb SMAD3 inh: inconclusive

What do the screens show for `O=C(CCN1C(=O)/C(=C/c2ccccc2)SC1=S)Nc1cccnc1`?
DT40 TDP1 CPT: -5.2%; IL-1B inflam inh: -6.5; HepG2 tox: -23.7%; DT40 TDP1 no CPT: inconclusive; TGFb SMAD3 inh: -13.8%

Results for COC(=O)c1cnc(Oc2ccc(NC(=O)NC(=O)c3c(F)cccc3F)cc2)cc1C(F)(F)F ?
TDP1 inh: -2.4%; DT40 TDP1 CPT: -6.3%; IL-1B inflam inh: 35.1; HepG2 tox: 16.9%; DT40 TDP1 no CPT: inconclusive; TGFb SMAD3 inh: 7.0%

Results for O=C(NNC(=O)C1C2C=CC(C2)C1C(=O)O)c1cc(Cl)ccc1O (centres undefined) ?
TDP1 inh: 3.2%; DT40 TDP1 CPT: -5.5%; IL-1B inflam inh: -6.6; HepG2 tox: 2.9%; DT40 TDP1 no CPT: -0.9%; TGFb SMAD3 inh: 0.0%

What do the screens show for `CC1CCN(C(=O)c2ccc3c(c2NCCO)C(=O)c2ccccc2C3=O)CC1`?
TDP1 inh: 6.7%; DT40 TDP1 CPT: 23.1µM*; IL-1B inflam inh: -22.9; HepG2 tox: -9.4%; DT40 TDP1 no CPT: 18.4µM*; TGFb SMAD3 inh: inconclusive

What do the screens show for `O=C(N/N=C/c1cc(Cl)ccc1O)c1ccc(Br)cc1`?
TDP1 inh: -13.5%; DT40 TDP1 CPT: 5.17µM*; IL-1B inflam inh: 47.1; HepG2 tox: -17.6%; DT40 TDP1 no CPT: 5.8µM*; TGFb SMAD3 inh: -16.5%

Results for Cc1cccc(N2CCN(C(=O)CS(=O)(=O)Cc3nc(-c4ccccc4C)oc3C)CC2C)c1 (centres undefined) ?
TDP1 inh: 9.2%; DT40 TDP1 CPT: 14.6µM*; HepG2 tox: -33.7%; DT40 TDP1 no CPT: inconclusive; TGFb SMAD3 inh: 11.2µM*

How did Cc1ccc(NC(=O)CCn2c(=O)c3cccn3c3ccccc32)c(C)c1 do in these assays?
TDP1 inh: 3.2%; DT40 TDP1 CPT: inconclusive; IL-1B inflam inh: 0.0; HepG2 tox: 2.8%; DT40 TDP1 no CPT: 20.6µM*; TGFb SMAD3 inh: -1.4%

How did Cc1ccc(Cn2c(C)c3cnn(CC(=O)NC4CCCC4)c(=O)c3c2C)cc1 do in these assays?
DT40 TDP1 CPT: inconclusive; IL-1B inflam inh: 19.4; HepG2 tox: 0.0%; DT40 TDP1 no CPT: inconclusive; TGFb SMAD3 inh: 1.2%

Results for COc1ccc(NC(=O)Cn2c(SCc3c(F)cccc3Cl)nc3ccncc32)cc1OC ?
TDP1 inh: -2.5%; DT40 TDP1 CPT: -25.7%; HepG2 tox: -10.9%; DT40 TDP1 no CPT: -19.8%; TGFb SMAD3 inh: inconclusive

Source: PubChem
